The source made the active and inactive calls. How the source made its calls: active means hit-call score of the fitted dose curve at least 0.9, where 1 is the maximum; inactive means score below 0.9.
Columns and labels:
[1] = target: Bile acid receptor (Homo sapiens) (UniProt Q96RI1); assay: ATG_IR1_CIS: Attagene CIS-FACTORIAL HepG2 Assay for human Nuclear Receptor Subfamily 1 Group H Member 4 (NR1H4), IR1 submotif (AID 2282946); details: IR1 reporter transcription, actives raise or lower the signal
Method in brief: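 Transient MRTU transfection, HepG2; 24 h dosing; RNA → RT-PCR → 6-FAM primer extension → HpaI digest → capillary electrophoresis fluorescence. Gain/loss of signal fitted relative to DMSO.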

[2] = ATG_GRE_CIS: Attagene CIS-FACTORIAL HepG2 Assay for human Glucocorticoid Response Elements (GRE) (AID 2282947); details: HepG2 GRE cis-reporter, Attagene multiplex mRNA; actives raise or lower the signal
Method in brief: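 HepG2 cells transiently transfected with multiple cis-promoter reporter units measure endogenous TF activity; 24 h compound exposure. Reporter mRNA quantified by RT-PCR, FAM labelling, HpaI digestion and capillary electrophoresis; bidirectional fit vs DMSO baseline.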

[3] = ATG_ISRE_CIS: Attagene CIS-FACTORIAL HepG2 Assay for human Interferon Regulatory Factor 1 (IRF1) binding to an Interferon-Stimulated Response Element (ISRE) (AID 2282948); details: HepG2 ISRE cis-reporter (Attagene), mRNA transcription readout; actives raise or lower the signal
Method in brief: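 Transfected HepG2 (multiple reporter transcription units, cis elements) dosed 24 h. RNA → oligo(dT) RT → PCR → 6-FAM primer extension → HpaI → CE. DMSO = negative control/baseline.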

[4] = ATG_M_32_CIS: Attagene CIS-FACTORIAL HepG2 Assay for M32 Transcription Factor (Internal Marker) (AID 2282949); details: HepG2 Attagene cis-factorial M32 reporter, mRNA; actives raise or lower the signal;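 further: background control marker of the multiplexed CIS panel rather than a real target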
Method in brief: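 Following 24 h chemical exposure of HepG2 cells transiently expressing cis-promoter reporter constructs, reporter transcript levels were determined by RT-PCR with fluorescent labelling and capillary electrophoresis, then fitted bidirectionally against DMSO.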

[5] = ATG_M_06_CIS: Attagene CIS-FACTORIAL HepG2 Assay for M06 Transcription Factor (Internal Marker) (AID 2282950); details: HepG2 Attagene CIS-FACTORIAL M06 internal marker reporter; actives raise or lower the signal
Method in brief: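 Cells (HepG2, transiently carrying cis-driven reporter units) receive chemical for 24 h before RNA isolation. Reporter cDNA is PCR-amplified, FAM-labelled by primer extension, HpaI-digested and sized on a capillary analyser.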

[6] = target: Hypoxia-inducible factor 1-alpha (Homo sapiens) (UniProt Q16665); assay: ATG_HIF1a_CIS: Attagene CIS-FACTORIAL HepG2 Assay for human Hypoxia Inducible Factor 1 (HIF1A) (AID 2282951); details: HepG2 Attagene cis-factorial HIF1a reporter transcription; actives raise or lower the signal
Method in brief: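 Dosed 24 h, transfected HepG2 cells yielded total RNA whose reporter transcripts were RT-PCR-amplified and sized by capillary electrophoresis using fluorescent labelling; DMSO defined baseline, with gain and loss of signal both fitted.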

[7] = target: Hepatocyte nuclear factor 6 (Homo sapiens) (UniProt Q9UBC0); assay: ATG_HNF6_CIS: Attagene CIS-FACTORIAL HepG2 Assay for human Hepatocyte Nuclear Factor 6 (HNF6) (AID 2282952); details: HepG2 Attagene cis-factorial HNF6 reporter transcription; actives raise or lower the signal
Method in brief: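 HepG2 cells transiently transfected with cis-element-driven multiplexed reporter units measuring endogenous transcription factor activity. After 24 h exposure, reporter mRNA quantified by RT-PCR, FAM-labelled fragments and capillary electrophoresis; bidirectional fitting versus DMSO.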

[8] = target: Heat shock factor protein 1 (Homo sapiens) (UniProt Q00613); assay: ATG_HSE_CIS: Attagene CIS-FACTORIAL HepG2 Assay for human Heat Shock Transcription Factor 1 (HSE) (AID 2282953); details: HepG2 HSE cis-reporter, Attagene RNA transcription; actives raise or lower the signal
Method in brief: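 Liver-derived HepG2 cells carry transiently introduced multiple reporter units governed by cis promoters. Reporter RNA measured 24 h post-dose through reverse transcription, PCR amplification, fluorescent labelling and capillary electrophoresis, normalised to DMSO.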

[9] = ATG_MRE_CIS: Attagene CIS-FACTORIAL HepG2 Assay for human Metal Responsive Element (MRE) (AID 2282954); details: HepG2 MRE cis-reporter transcription, Attagene multiplex; actives raise or lower the signal
Method in brief: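 HepG2 cells transiently transfected with multiple cis-element reporter units measure endogenous MTF1-driven transcription. After 24 h compound exposure, reporter mRNA is quantified by RT-PCR with 6-FAM labelling, HpaI digestion and capillary electrophoresis; bidirectional fits versus DMSO.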

[10] = target: Paired box protein Pax-6 (Homo sapiens) (UniProt P26367); assay: ATG_Pax6_CIS: Attagene CIS-FACTORIAL HepG2 Assay for human Paired Box 6 (PAX6) (AID 2282956); details: HepG2 CIS-FACTORIAL PAX6 reporter transcription, RNA readout; actives raise or lower the signal
Method in brief: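 Transient MRTU transfection of HepG2 → compound exposure 24 h → TriZol RNA, oligo(dT) RT → PCR, 6-FAM primer extension, HpaI cut → capillary electrophoresis; activity fitted both directions against DMSO.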

[11] = ATG_PXRE_CIS: Attagene CIS-FACTORIAL HepG2 Assay for human Pregnane X Receptor Element (PXRE) (AID 2282957); details: HepG2 Attagene CIS-FACTORIAL PXRE reporter, mRNA; actives raise or lower the signal
Method in brief: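 HepG2 cells transiently transfected with cis-element-driven multiplexed reporter units; after 24 h chemical exposure, reporter mRNA measured by RT-PCR, 6-FAM labelling, HpaI digestion and capillary electrophoresis. Bidirectional fitting relative to DMSO.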

[12] = ATG_PPRE_CIS: Attagene CIS-FACTORIAL HepG2 Assay for human Peroxisome Proliferator-activated Response Element (PPRE) (AID 2282958); details: HepG2 PPRE cis-element reporter, Attagene transcription factor profiling; actives raise or lower the signal
Method in brief: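 Measured endpoint: PPRE-controlled reporter mRNA, detected by RT-PCR and capillary electrophoresis fluorescence, from transiently transfected HepG2 cells 24 h after dosing. Curves fitted in both directions using DMSO baseline.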

[13] = ATG_RORE_CIS: Attagene CIS-FACTORIAL HepG2 Assay for human RAR-related Orphan Receptor Element (RORE) (AID 2282959); details: HepG2 Attagene cis-factorial RORE reporter, mRNA; actives raise or lower the signal
Method in brief: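 Transiently transfected HepG2 reporter cells were treated 24 h. Reporter transcripts were detected by RT-PCR and capillary electrophoresis, with bidirectional fitting against DMSO.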

[14] = ATG_SREBP_CIS: Attagene CIS-FACTORIAL HepG2 Assay for human Sterol Regulatory Element Binding (SREBP) (AID 2282962); details: HepG2 Attagene cis-factorial SREBP reporter, mRNA; actives raise or lower the signal
Method in brief: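 Transfected HepG2 (cis-regulated reporter library, endogenous TFs) → compound 24 h → total RNA → oligo(dT) RT → reporter-specific PCR → FAM primer extension, HpaI cut → CE fluorescence. Fit bidirectional vs DMSO.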

[15] = target: Signal transducer and activator of transcription 3 (Homo sapiens) (UniProt P40763); assay: ATG_STAT3_CIS: Attagene CIS-FACTORIAL HepG2 Assay for human Signal Transducer and Activator of Transcription 3 (STAT3) (AID 2282963); details: HepG2, Attagene cis-factorial STAT3 reporter transcription; actives raise or lower the signal
Method in brief: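 HepG2 cells transiently transfected with cis-element-driven multiple reporter transcription units; after 24 h chemical exposure, reporter mRNA measured by RT-PCR, 6-FAM primer-extension labelling, HpaI digestion and capillary electrophoresis. Bidirectional fitting versus DMSO baseline.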

[16] = ATG_TA_CIS: Attagene CIS-FACTORIAL HepG2 Assay for human TA Basal Promoter (AID 2282964); details: HepG2 Attagene CIS-factorial TA basal promoter reporter; actives raise or lower the signal
Method in brief: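 Background internal-marker endpoint from a 52-component HepG2 cis-reporter panel. Cells treated 24 h; reporter transcripts quantified via RT-PCR and CE fluorescence against DMSO baseline.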

[17] = ATG_TCF_b_cat_CIS: Attagene CIS-FACTORIAL HepG2 Assay for human T-Cell-Factor with beta-catenin (TCF/b-cat) (AID 2282965); details: HepG2 TCF/beta-catenin cis-reporter transcription, actives raise or lower the signal
Method in brief: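 HepG2 cells transiently transfected with multiple cis-promoter-regulated reporter transcription units, so endogenous transcription factor activity is measured. Reporter mRNA read 24 hours after dosing by RT-PCR, fluorescent labelling and capillary electrophoresis; bidirectional fitting against DMSO.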

[18] = target: Transcription factor Sp1 (Homo sapiens) (UniProt P08047); assay: ATG_Sp1_CIS: Attagene CIS-FACTORIAL HepG2 Assay for human Specificity Protein 1 (Sp1) (AID 2282961); details: HepG2 Sp1 cis-reporter transcription, actives raise or lower the signal
Method in brief: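 Endpoint reflects endogenous Sp1 transcriptional activity, not an exogenous fusion protein: HepG2 cells with transfected cis-regulated reporters, 24 h dosing, RT-PCR/capillary electrophoresis mRNA read-out, DMSO-normalised bidirectional fit.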

[19] = ATG_PBREM_CIS: Attagene CIS-FACTORIAL HepG2 Assay for human Phenobarbital-responsive Enhancer Module (PBREM) (AID 2282955); details: HepG2 PBREM cis-reporter, Attagene multiplexed transcription; actives raise or lower the signal
Method in brief: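 Transfected liver-derived HepG2 cells exposed 24 h; PBREM reporter transcript quantified via RT-PCR and capillary electrophoresis, with activity in either direction referenced to DMSO.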

[20] = ATG_Sox_CIS: Attagene CIS-FACTORIAL HepG2 Assay for human SRY-box transcription factor (SOX) (AID 2282960); details: HepG2 Attagene cis-factorial SOX reporter, mRNA; actives raise or lower the signal
Method in brief: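 Gain- or loss-of-signal endpoint, fitted bidirectionally with DMSO as negative control. Based on reporter mRNA from transfected HepG2 cells harvested 24 h post-treatment and quantified via RT-PCR and capillary electrophoresis.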

Measured: AC50

Sequence of Heat shock factor protein 1 (Homo sapiens) (Q00613 whole entry, looked up): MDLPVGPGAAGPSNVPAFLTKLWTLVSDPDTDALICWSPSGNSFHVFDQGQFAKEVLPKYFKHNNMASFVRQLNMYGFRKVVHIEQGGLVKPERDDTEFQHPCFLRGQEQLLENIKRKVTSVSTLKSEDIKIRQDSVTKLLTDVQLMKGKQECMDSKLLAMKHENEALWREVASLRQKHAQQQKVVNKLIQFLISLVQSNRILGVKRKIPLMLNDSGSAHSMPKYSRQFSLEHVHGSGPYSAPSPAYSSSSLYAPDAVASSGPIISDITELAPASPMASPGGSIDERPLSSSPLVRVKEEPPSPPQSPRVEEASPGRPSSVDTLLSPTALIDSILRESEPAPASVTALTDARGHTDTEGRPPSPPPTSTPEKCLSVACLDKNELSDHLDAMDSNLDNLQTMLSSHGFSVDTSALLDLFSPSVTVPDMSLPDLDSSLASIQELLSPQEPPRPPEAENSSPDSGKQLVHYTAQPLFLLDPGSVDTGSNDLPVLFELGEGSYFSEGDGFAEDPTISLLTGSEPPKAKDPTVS
Sequence of Hypoxia-inducible factor 1-alpha (Homo sapiens) (Q16665 whole entry, looked up): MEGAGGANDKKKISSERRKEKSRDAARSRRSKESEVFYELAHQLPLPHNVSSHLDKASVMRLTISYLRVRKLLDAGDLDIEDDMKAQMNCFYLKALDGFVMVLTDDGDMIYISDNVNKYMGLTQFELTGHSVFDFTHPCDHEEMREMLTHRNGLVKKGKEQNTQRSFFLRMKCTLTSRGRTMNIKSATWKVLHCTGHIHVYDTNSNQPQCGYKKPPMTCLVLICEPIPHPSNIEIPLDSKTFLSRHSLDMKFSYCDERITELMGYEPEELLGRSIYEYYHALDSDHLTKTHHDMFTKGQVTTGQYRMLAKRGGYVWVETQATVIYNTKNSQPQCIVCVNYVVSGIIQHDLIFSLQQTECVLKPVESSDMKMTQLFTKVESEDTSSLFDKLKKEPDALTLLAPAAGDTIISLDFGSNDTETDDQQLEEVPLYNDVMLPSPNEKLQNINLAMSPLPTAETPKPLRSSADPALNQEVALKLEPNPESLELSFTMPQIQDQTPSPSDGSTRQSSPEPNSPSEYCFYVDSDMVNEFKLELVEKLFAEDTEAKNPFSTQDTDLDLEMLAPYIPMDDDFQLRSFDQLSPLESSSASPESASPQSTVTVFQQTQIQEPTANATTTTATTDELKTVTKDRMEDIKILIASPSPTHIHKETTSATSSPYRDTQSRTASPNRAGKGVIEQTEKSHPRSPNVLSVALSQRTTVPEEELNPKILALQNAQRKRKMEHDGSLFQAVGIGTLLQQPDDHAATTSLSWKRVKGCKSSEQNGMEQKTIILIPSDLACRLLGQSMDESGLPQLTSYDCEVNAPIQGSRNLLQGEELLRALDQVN
Sequence of Signal transducer and activator of transcription 3 (Homo sapiens) (P40763 whole entry, looked up): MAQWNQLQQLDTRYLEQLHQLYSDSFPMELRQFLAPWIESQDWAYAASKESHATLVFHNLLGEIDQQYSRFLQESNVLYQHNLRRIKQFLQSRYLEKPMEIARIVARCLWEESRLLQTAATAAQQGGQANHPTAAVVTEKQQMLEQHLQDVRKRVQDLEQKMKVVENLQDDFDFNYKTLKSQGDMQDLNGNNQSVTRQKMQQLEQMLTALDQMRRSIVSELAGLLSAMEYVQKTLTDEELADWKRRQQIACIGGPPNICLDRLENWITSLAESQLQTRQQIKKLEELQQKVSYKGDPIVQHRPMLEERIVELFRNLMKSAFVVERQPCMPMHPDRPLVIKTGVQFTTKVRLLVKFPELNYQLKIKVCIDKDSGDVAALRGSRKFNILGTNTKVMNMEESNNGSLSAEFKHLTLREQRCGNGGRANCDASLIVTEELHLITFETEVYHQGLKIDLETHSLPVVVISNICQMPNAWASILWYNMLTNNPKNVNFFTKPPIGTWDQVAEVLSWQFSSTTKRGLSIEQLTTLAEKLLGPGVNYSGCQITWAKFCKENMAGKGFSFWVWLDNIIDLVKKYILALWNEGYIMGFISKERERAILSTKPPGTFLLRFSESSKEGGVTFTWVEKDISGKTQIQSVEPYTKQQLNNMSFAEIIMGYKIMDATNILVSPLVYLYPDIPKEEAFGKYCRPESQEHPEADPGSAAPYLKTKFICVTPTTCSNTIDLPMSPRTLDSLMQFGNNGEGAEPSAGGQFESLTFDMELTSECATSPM
Sequence of Hepatocyte nuclear factor 6 (Homo sapiens) (Q9UBC0 whole entry, looked up, the tested form may be a part): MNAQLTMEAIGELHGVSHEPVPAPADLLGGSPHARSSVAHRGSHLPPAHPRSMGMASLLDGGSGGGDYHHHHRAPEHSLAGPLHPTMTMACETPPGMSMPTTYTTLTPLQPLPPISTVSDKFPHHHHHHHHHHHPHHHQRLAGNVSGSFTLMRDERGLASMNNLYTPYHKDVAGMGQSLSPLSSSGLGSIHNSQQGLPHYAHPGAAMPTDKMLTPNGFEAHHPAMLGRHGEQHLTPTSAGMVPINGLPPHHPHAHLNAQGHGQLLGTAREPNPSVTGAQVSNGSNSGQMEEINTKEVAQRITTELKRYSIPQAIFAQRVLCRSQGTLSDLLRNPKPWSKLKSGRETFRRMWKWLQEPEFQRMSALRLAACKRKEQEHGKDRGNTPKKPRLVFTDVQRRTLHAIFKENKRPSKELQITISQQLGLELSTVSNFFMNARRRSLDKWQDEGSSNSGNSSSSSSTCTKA
Sequence of Transcription factor Sp1 (Homo sapiens) (P08047 whole entry, looked up, the tested form may be a part): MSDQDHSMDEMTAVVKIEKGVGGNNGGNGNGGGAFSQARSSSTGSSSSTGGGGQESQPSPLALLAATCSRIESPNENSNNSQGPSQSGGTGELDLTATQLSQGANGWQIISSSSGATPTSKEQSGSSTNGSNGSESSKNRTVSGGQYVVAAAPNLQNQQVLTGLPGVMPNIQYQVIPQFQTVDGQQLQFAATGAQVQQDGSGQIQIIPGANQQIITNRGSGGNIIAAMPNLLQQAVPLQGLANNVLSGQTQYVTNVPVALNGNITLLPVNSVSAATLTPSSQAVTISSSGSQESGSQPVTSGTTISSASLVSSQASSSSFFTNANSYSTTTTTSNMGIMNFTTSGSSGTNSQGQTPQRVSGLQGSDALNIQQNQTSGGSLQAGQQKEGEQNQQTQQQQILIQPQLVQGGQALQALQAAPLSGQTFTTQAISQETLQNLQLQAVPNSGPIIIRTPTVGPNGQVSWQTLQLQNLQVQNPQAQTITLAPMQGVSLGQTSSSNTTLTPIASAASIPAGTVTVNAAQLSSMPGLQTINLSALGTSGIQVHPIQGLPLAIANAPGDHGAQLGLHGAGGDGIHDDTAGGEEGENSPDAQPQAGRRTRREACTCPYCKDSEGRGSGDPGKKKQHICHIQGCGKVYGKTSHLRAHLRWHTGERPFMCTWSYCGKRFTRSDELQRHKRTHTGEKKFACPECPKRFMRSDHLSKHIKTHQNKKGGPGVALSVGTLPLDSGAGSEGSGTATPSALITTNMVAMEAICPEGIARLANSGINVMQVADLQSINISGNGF
Sequence of Paired box protein Pax-6 (Homo sapiens) (P26367 whole entry, looked up): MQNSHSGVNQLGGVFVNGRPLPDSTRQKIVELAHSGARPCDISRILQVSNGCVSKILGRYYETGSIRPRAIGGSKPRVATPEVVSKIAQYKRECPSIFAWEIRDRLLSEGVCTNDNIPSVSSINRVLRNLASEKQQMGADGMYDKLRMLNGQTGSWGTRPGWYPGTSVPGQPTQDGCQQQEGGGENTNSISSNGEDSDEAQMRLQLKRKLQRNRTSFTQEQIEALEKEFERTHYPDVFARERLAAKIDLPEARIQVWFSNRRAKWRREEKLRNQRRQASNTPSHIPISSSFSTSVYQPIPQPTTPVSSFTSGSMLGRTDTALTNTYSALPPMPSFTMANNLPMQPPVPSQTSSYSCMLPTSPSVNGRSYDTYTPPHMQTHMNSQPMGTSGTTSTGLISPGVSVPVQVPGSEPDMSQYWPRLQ
Sequence of Bile acid receptor (Homo sapiens) (Q96RI1 whole entry, looked up): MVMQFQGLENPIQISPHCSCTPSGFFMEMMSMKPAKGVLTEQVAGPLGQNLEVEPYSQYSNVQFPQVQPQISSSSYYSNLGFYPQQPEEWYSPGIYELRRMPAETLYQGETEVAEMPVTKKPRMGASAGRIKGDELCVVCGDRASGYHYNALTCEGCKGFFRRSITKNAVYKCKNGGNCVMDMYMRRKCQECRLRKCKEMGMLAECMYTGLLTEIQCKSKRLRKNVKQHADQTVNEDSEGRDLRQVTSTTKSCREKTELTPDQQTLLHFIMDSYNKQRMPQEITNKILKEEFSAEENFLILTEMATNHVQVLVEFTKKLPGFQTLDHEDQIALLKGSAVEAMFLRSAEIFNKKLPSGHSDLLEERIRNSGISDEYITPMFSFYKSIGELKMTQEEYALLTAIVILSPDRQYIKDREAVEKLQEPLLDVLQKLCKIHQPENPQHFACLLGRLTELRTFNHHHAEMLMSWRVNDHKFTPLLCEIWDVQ

CC[C@H]1OC(=O)[C@H](C)[C@@H](O[C@H]2C[C@@](C)(OC)[C@@H](O)[C@H](C)O2)[C@H](C)[C@@H](O[C@@H]2O[C@H](C)C[C@H](N(C)C)[C@H]2O)[C@](C)(O)C[C@@H](C)C(=NOCOCCOC)[C@H](C)[C@@H](O)[C@]1(C)O
inactive: [1] | [2] | [3] | [4] | [5] | [6] | [7] | [8] | [9] | [10] | [11] | [12] | [13] | [14] | [15] | [16] | [17]

CC(=O)c1ccc[nH]1
inactive: [1] | [2] | [3] | [4] | [5] | [6] | [7] | [8] | [9] | [10] | [11] | [12] | [13] | [18] | [14] | [15] | [17]

O=C(C(Cl)Cl)N1CCOC12CCCCC2
active: [1] 5.74 µM | [10] 13.1 µM | [16] 12 µM
inactive: [2] | [3] | [4] | [5] | [6] | [7] | [9] | [19] | [11] | [12] | [20] | [18] | [14] | [15] | [17]

CCCC(C)CCC(C)=O (configuration not stated)
inactive: [1] | [2] | [3] | [4] | [5] | [6] | [7] | [8] | [9] | [19] | [10] | [11] | [12] | [13] | [20] | [18] | [14] | [15] | [16] | [17]

Source: PubChem BioAssay (EPA / NIEHS)
